Bioassay records as filed in PubChem BioAssay.
Sampled rows, rich in hits. Any-hit rate of the full collection: about 8.8%.
HT1080 IDH1KD tx: qHTS for induction of synthetic lethality in tumor cells producing 2HG: qHTS for the HT-1080-IDH1KD cell line | HT-1080 IDH1 knockdown viability, ATP luminescence, 48 h | Potency, µM (titrated, usually from 46.1 µM), for inactives: at the highest dose activity, negative = toxicity, actives largely listed as cytotoxic | 360,000 tested, 2% active;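 further: potency means the concentration at half of the fitted maximal effect; 0% = DMSO wells and -100% = cell-free medium wells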
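Assay cells: HT-1080 with IDH1 knockdown, 750 per well, RPMI/5% FBS. Exposure: 48 h at 37 °C following 2 h pre-incubation. Read: CellTiter-Glo luminescence; fitted concentration-response, curve class assigned.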
KB-3-1 cytotox: qHTS assay for MDR1-selective chemotherapeutics: Primary screen using the parental adenocarcinoma cell KB-3-1; Potency, µM (series often up to 46.1 µM), actives largely listed as cytotoxic; KB-3-1 viability, CellTiter-Glo ATP luminescence, 72 h; 400,000 tested, 1.4% active; further: potency means the concentration at half of the fitted maximal effect; nearly all actives have a fitted effect of over 60% in size
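72 h, 37 °C compound treatment of KB-3-1 parental cells; CellTiter-Glo added, 10 min, luminescence read. Data corrected against DMSO-only plates and normalized before curve fitting.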
IL-1B inflam inh: qHTS for Inhibitors of Inflammasome Signaling: IL-1-beta AlphaLISA Primary Screen; THP-1 LPS/ATP IL-1B secretion, AlphaLISA, 16 h; hits give low values; activity change, % at 57.5 µM; 360,000 tested, 4.7% active; in the data active means activity change below about -50%; inconclusive means mostly about -30% to -49%
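Secreted IL-1B measured by AlphaLISA bead assay after 16 h compound exposure of THP-1 cells; compounds (final up to 57.5 uM) added 1 h before LPS (250 ng/mL) and ATP (1.25 mM) stimulation; lower signal means less secretion.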
HT1080NT lethal: qHTS for induction of synthetic lethality in tumor cells producing 2HG: qHTS for the HT-1080-NT fibrosarcoma cell line; HT-1080-NT fibrosarcoma viability, CellTiter-Glo ATP luminescence, 48 h; Potency, µM (top dose mostly 46.1 µM), inactives show top-dose activity, negative = less viability, actives largely listed as cytotoxic; 360,000 tested, 1.6% active; AID 686970, 2013;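 further: NT is the 2HG producing partner of a matched IDH1 knockdown line; potency means the concentration at half of the fitted maximal effect; 0% = DMSO-treated cells and -100% = media-only wells without cells; nearly all actives have a fitted effect of over 55% in size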
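Compounds were tested in concentration-response format on HT-1080-NT cells for 48 hours at 37 degrees C. Cell viability came from CellTiter-Glo luminescence; curves were classified by r2, response magnitude and activity.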
KB-V1 MDR tox: qHTS assay for MDR1-selective chemotherapeutics: Primary screen using the drug-selected MDR subline cells KB-V1; 400,000 tested, 3.4% active; AID 1347076, 2019; Potency, µM (titrated, usually from 46.1 µM), hits mostly cytotoxic; KB-V1 MDR cells viability, CellTiter-Glo, 72 h; further: potency means the concentration at half of the fitted maximal effect; nearly all actives have a fitted effect of over 60% in size
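Following 72 h at 37 degrees C with compound, KB-V1 cell viability was read by CellTiter-Glo luminescence, medium being phenol-red-free DMEM plus 10% FBS; concentration-response parameters came from normalized, curve-fitted qHTS data.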
* marks the source's active call; other numbers are inactive results; i = inactive; u = inconclusive; x = no result shown; [ ] = dose if it differs, or a comment. Unless noted, the call rests on the fitted dose curve; in most records, active means well fitted curve in the direction sought with a large enough effect; inconclusive means small, poorly fitted or top-dose-only effect, or another doubt; inactive means no such curve, though single readings can be large; an effect the other way counts as inactive or inconclusive. Unless noted, on the % scale 0 is the no-effect control and ±100 the full control effect.

SMILES | HT1080 IDH1KD tx | KB-3-1 cytotox | IL-1B inflam inh | HT1080NT lethal | KB-V1 MDR tox
COc1ccc(NC(=O)CN(C)CC(=O)N(C)C2(C#N)CCC(C)CC2)cc1 (stereo not drawn) | 1% | i | -4 | 2% | i
COc1ccccc1OCC(=O)Nc1ccc(N2CCCCC2)cc1 | 3% | i | -2 | 15% | i
Cc1ccccc1NC(=S)N(Cc1ccccn1)Cc1ccccc1Cl | 0% | i | u | -2% | i
CSC1=NC(C(Cl)(Cl)Cl)N=C(c2ccc(C)cc2)N1 (stereo not drawn) | 0.65µM* | 1µM* | 30 | 0.37µM* | 1.3µM*
O=Cc1cccc(Oc2ccc([N+](=O)[O-])cc2[N+](=O)[O-])c1 | u | u | 62 | u | i
COc1ccc(CC(=O)Nc2ccc(S(=O)(=O)Nc3cc(C)nc(C)n3)cc2)cc1OC | 1% | i | 9 | -1% | i
CCn1c(CN2CCN(C)CC2)nc2cc(NC(=O)c3ccc([N+](=O)[O-])cc3)ccc21 | x | i | x | x | u
CCOC(=O)/C(=C\C=C\c1ccccc1)NC(=O)c1ccccc1 | -3% | i | -90* | -2% | 4.6µM*
O=C(OCc1cn([C@H]2C[C@H](c3ccc(Cl)cc3)N(C(=O)C3CCCCC3)C[C@@H]2O)nn1)c1ccccc1 | 0% | i | u | 1% | i
CCOC(=O)C1=CN(Cc2ccco2)S(=O)(=O)NC1c1ccc(F)c(Cl)c1 (stereo not drawn) | -1% | i | -1 | -4% | i
CCc1ccc(-c2cc(C)no2)cc1S(=O)(=O)N1CCCN(Cc2ccc(F)cc2)C1 | u | u | -52* | 23µM* | u
CN(C)c1c([N+](=O)[O-])cc(N2C(=O)C=CC2=O)cc1[N+](=O)[O-] | 0% | u | -99* | 3% | i
COc1cccc(/C=N/NC(=O)c2cc3c(OC)cccc3[nH]2)c1OC | 15% | i | -20 | 4% | u
COc1cc(Cl)c(NC2=CC(=O)C(=O)c3ccccc32)c(OC)c1 | 8.2µM* | 9.2µM* | u | 9.2µM* | 8.2µM*
CCN(CC1CCCO1)C(=O)CCc1nnc(CCc2ccccc2OC)o1 (stereo not drawn) | 9% | x | 16 | 10% | x
CC(=O)Nc1ccccc1OCc1cc(=O)n2c(C)csc2n1 | x | i | x | x | i
CC(C)C(N)c1csc(Nc2ccc(C(=O)c3ccccc3)cc2)n1 (stereo not drawn) | u | i | -60* | u | i
CCOC(=O)N1CCN(C(=O)COc2ccc3c(c2)C(=O)CC(C)(C)O3)CC1 | -3% | i | 3 | u | u
Cc1onc(-c2ccccc2Cl)c1C(=O)N1CCCc2ccccc21 | u | i | -8 | u | u
Cc1ccc(NC(=O)CN(c2ccccc2)S(=O)(=O)N(C)C)cc1Cl | x | u | x | x | 12µM*
COc1cccc(NC(=O)CN(C)C(=O)c2cc(-c3cccc(Br)c3)nc3ccccc23)c1 | -26% | u | -55* | u | u
CC(=O)Nc1ccc(C(=O)Nc2cccc(S(=O)(=O)N(C)c3ccccc3)c2)cc1 | -13% | i | 8 | -4% | i
Cn1c(CCN2CCN(c3ccccn3)CC2)nc2cc(NS(=O)(=O)c3ccc(Cl)cc3)ccc21 | u | u | -76* | u | i
CC(C)(c1cc(Br)c(O)c(Br)c1)c1cc(Br)c(O)c(Br)c1 | -5% | i | 26 | 1% | i
CCOCCCNC(=O)c1cn(C)c2ccc(S(=O)(=O)N3CCCCC3)cc2c1=O | 16% | u | 1 | -4% | i
COc1ccccc1CNC(=O)CSC1=Nc2ccccc2N=C(c2ccc(F)cc2)C1 | x | i | x | x | i
O=C(Nc1c(-c2ccc3c(c2)OCO3)[nH][nH]c1=O)c1cccc(C(F)(F)F)c1 | 21% | i | 11 | 7% | i
CCc1ccc2c(Cl)c(C(=O)N/N=C/c3c[nH]c4ccccc34)sc2c1 | 2%[9.24 µM] | u | -50* | u | u
CC(NCc1cc(Br)ccc1OCC(N)=O)C12CC3CC(CC(C3)C1)C2 (stereo not drawn) | -21% | i | -61* | -20% | i
